Here are results for 14 compounds from PubChem BioAssay.

A short description of assay [1]: inhibitors of TNFa-induced NFkB p65 translocation, primary screen, imaging, HUVEC, MLSMR starter and 10KST1 sets (AID 438).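 Further: compound added about 3h40 before a 20 min TNFalpha stimulation.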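 On inhibition: signal is the nuclear over cytoplasmic p65 intensity ratio per well.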 The conditions noted are these: HUVEC TNFa-induced p65 nuclear translocation; cell count: measured here: nuclei count (cytotoxicity indicator), at 2.08 µM; inhibition: at 2 µM, stronger effect = higher value, 0% TNFa-plus-vehicle, 100% no-TNFa wells.
Assay [2] in a line: inhibitors of mutant huntingtin aggregation, primary screen, imaging, exon1htt(103Q)mCFP cells, high-content imaging (AID 483;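 active means visual image review flags a hit and inhibition of aggregation exceeds 20%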;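 further: compound exposure lasted 3 days before fixation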;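 on nuclei count: percent of the per-plate median nuclei count of sample wells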). Particulars: exon1htt(103Q)mCFP cell line, aggregate imaging, at 2 µM; inhibition of aggregation: stronger effect = higher value; nuclei count: measured here: cell count, toxicity.
Assay [3] is described as follows: inhibitors of E-selectin induction by TNFa, primary screen, imaging, HUVEC, immunofluorescence, MLSMR starter and 10KST1 sets (AID 487;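 active means visually confirmed hit in the image check and inhibition above 20%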;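 on inhibition: signal is fraction of cell area covered by stained E-selectin grains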;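 on nuclei count: 100% = median nuclei count of all wells on the same plate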). Particulars: HUVEC TNFalpha-induced E-selectin immunofluorescence imaging, at 2 µM; inhibition: stronger effect = higher value; nuclei count: measured here: cell number, toxicity.
For assay [4], the target named is Voltage-gated potassium channel subunit beta-2 (Rattus norvegicus) (UniProt P62483). Briefly: KvBeta enzyme negative modulators, primary screen, biochemical, NADPH fluorescence (AID 622;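 active means fluorescence slope higher than the sample average by over 3 SD, cut at about -0.22 in these data, passing the limit was not always enough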;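 further: slope of raw intensity against log time taken from 70 to 1610 s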). The conditions noted are these: recombinant KvBeta, 4-cyanobenzaldehyde reduction, at 10 µM, stronger effect = higher value.
Voltage-gated potassium channel subunit beta-2 (Rattus norvegicus), sequence (P62483 whole entry, looked up): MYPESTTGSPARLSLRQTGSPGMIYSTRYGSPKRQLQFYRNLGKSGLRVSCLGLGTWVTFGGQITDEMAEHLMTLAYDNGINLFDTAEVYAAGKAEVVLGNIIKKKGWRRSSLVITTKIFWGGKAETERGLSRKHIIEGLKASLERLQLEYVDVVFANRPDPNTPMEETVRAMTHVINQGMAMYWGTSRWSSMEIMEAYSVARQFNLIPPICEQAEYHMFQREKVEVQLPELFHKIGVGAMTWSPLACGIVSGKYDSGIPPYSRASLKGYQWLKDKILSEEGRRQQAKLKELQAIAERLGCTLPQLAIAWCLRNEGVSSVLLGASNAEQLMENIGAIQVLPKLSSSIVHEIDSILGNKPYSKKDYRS
For assay [5] the target is unchanged. Briefly: KvBeta positive modulators, primary screen, biochemical, NADPH fluorescence (AID 623;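 active means NADPH fluorescence slope more negative than the mean of all samples by about 3 SD, 99.7% confidence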;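 further: fluorescence intensity change per second fitted from 20 to 320 s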). Particulars: Recombinant KvBeta, NADPH fluorescence decrease slope, 10 min; at 10 µM; stronger effect = lower value.
For assay [6], the target named is Alpha-2C adrenergic receptor (Homo sapiens) (UniProt P18825). Briefly: modulators of alpha2C/GIRK thallium flux, primary screen, cell-based, HEK293 alpha2C/GIRK1/2 (AID 624;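 active means fluorescence slope after compound addition differing from the mean of all screened samples at 99.7% confidence, in either direction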;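 further: slope of fluorescence ratio to pre-addition baseline per second over 15 to 24 s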). Particulars: thallium flux BTC fluorescence, at 10 µM, actives lie on both sides.
Alpha-2C adrenergic receptor (Homo sapiens), sequence (P18825 whole entry, looked up): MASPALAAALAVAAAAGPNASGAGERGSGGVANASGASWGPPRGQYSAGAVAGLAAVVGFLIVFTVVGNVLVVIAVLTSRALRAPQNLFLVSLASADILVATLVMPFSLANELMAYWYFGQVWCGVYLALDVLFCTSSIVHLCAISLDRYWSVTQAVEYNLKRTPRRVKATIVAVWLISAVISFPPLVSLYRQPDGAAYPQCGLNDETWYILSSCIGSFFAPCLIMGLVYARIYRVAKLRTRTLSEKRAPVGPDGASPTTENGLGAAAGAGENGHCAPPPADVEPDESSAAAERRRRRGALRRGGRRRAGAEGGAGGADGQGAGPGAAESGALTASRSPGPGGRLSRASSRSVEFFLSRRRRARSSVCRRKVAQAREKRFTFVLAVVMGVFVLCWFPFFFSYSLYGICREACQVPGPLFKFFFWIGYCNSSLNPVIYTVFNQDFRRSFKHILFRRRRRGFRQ
A short description of assay [7]: inhibitors of Sendai virus-induced IRF3 signaling, primary screen, TLR/RLR signaling modifier project, cell-based, Sendai virus stimulus, luciferase, 10K MLSCN set (AID 602276;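 active means inhibition at or above 50% at 10 µM; inactive means inhibition below 50%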;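 further: firefly luciferase from ISG56 promoter only with Renilla not read in this screen; 0% = Sendai virus plus DMSO and 100% = medium plus DMSO without virus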). The conditions noted are these: HEK293 RL24 IRF3 luciferase reporter, at 10 µM, stronger effect = higher value. On the technique in general: In a reporter assay the amount or activity of a reporter protein is the signal.

Assay [8] in a line: inhibitors of poly I:C-induced TLR3 signaling, primary screen, cell-based, poly I:C stimulus, luciferase, 10K MLSCN set (AID 602277;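 active means inhibition of the reporter signal at or above 50%; inactive means inhibition below 50%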). Particulars: HEK293-TLR3 RL24 IRF3 luciferase reporter, at 10 µM, stronger effect = higher value.

Each structure is given as a SMILES string. Active and inactive are the calls of the source.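 How the source made its calls, unless noted: active means inhibition above 20% together with a positive visual image hit; inconclusive means visual image hit but inhibition not above 20%; inactive means no visual image hit.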

As to `O=C(O)C1CCCN1S(=O)(=O)c1ccc2ccccc2c1` (centres undefined), in assay [1], the cell count came to 609. Further, the inhibition in assay [1] was -3.4% (inactive); in assay [3], -83.6% (inactive); in assay [7], -1.98% (inactive); in assay [8] it was -11.3% (inactive). For the same compound, the inhibition of aggregation in assay [2] is -2.3% (inactive). The nuclei count in assay [2] was determined as 89.5%; in assay [3], 106%. The fluorescence slope in assay [4] is -0.627 (inactive). In addition, in assay [5], the NADPH fluorescence slope was -2e-06 (inactive). Further, the slope in assay [6] was 0.00297 (inactive).
In the case of `Cc1ccccc1N1C(N)=NC(N)=NC1(C)C`, the cell count in assay [1] came out at 635. The inhibition in assay [1] is -9.8% (inactive); in assay [3] it was -6.8% (inactive); in assay [7] it was 4.23% (inactive); in assay [8], 5.9% (inactive). Moreover, the inhibition of aggregation in assay [2] is 0.5% (inactive). In addition, the nuclei count in assay [2] came to 103%; in assay [3], 110%. Also, the fluorescence slope in assay [4] is -0.584 (inactive). Further, in assay [5], the NADPH fluorescence slope was -1.3e-05 (inactive). Also, the slope in assay [6] is 0.00605 (inactive).
For `Cc1cccc(Cc2c(C)nc3nc(SCC(=O)NCc4ccco4)nn3c2C)c1`, the cell count in assay [1] came out at 389. Further, the inhibition in assay [1] is 0.3% (inactive); in assay [3], -79.7% (inactive); in assay [7] it was 10.8% (inactive); in assay [8] it was 27.6% (inactive). For the same compound, the inhibition of aggregation in assay [2] was 5.8% (inactive). The nuclei count in assay [2] came out at 85.7%; in assay [3], 101%. The fluorescence slope in assay [4] was -0.463 (inactive). Moreover, the NADPH fluorescence slope in assay [5] is -5.1e-07 (inactive). For the same compound, in assay [6], the slope was 0.00687 (inactive).
Turning to `Cc1ccc(N=Cc2ccc[nH]2)c(O)c1`, in assay [1], the cell count turned out to be 438. In addition, the inhibition in assay [1] is 4.9% (inactive); in assay [3], 7% (inactive); in assay [7] it was -10% (inactive); in assay [8], -22.4% (inactive). The inhibition of aggregation in assay [2] was 18.3% (inactive). In addition, the figures for the nuclei count in assay [2] and in assay [3] were 108% and 112%, respectively. Besides, the fluorescence slope in assay [4] was -0.373 (inactive). The NADPH fluorescence slope in assay [5] is -2.1e-06 (inactive). In assay [6], the slope was 0.0076 (inactive).
Consider `CCOC(=O)N1CCC(NC(=O)c2cnn3ccccc23)CC1`, for which the cell count in assay [1] was 761. Moreover, the inhibition was 7.4% (inactive) in assay [1], -67% (inactive) in assay [3], -3.54% (inactive) in assay [7] and 9.82% (inactive) in assay [8]. Besides, in assay [2], the inhibition of aggregation was -3.3% (inactive). Moreover, the nuclei count in assay [2] is 88.5%; in assay [3], 113%. In addition, in assay [4], the fluorescence slope is -0.589 (inactive). Also, the NADPH fluorescence slope in assay [5] was 4.8e-07 (inactive). Also, in assay [6], the slope was 0.0078 (inactive).
In the case of `COCCNC(=O)CC(NS(=O)(=O)c1ccc(NC(C)=O)cc1)C(C)C` (centres undefined), the cell count in assay [1] turned out to be 435. Besides, the inhibition in assay [1] is 6.5% (inactive); in assay [3], -122% (inactive); in assay [7], 8.34% (inactive); in assay [8], 25.9% (inactive). In addition, the inhibition of aggregation in assay [2] is -1.2% (inactive). Moreover, the nuclei count in assay [2] is 105%; in assay [3], 107%. Also, in assay [4], the fluorescence slope is -0.397 (inactive). Also, in assay [5], the NADPH fluorescence slope is -7.5e-05 (inactive). Moreover, the slope in assay [6] was 0.00454 (inactive).
For `COc1ccccc1NC(=O)CSC1CC(=O)N(c2ccc3c(c2)OCO3)C1=O` (centres undefined), the cell count in assay [1] is 685. For the same compound, the inhibition was -3.4% (inactive) in assay [1], -109% (inactive) in assay [3], 17.9% (inactive) in assay [7] and 21.8% (inactive) in assay [8]. In addition, the inhibition of aggregation in assay [2] is -2.5% (inactive). Moreover, the nuclei count in assay [2] is 95.7%; in assay [3], 122%. Moreover, the fluorescence slope in assay [4] was -0.622 (inactive). In assay [5], the NADPH fluorescence slope is 2.7e-05 (inactive). For the same compound, the slope in assay [6] is 0.00433 (inactive).
For `C/C(Cl)=C/Cn1c(SCc2ccc(Cl)cc2)nc2c1c(=O)[nH]c(=O)n2C`, in assay [1], the cell count was determined as 551. Further, the inhibition in assay [1] is -9.4% (inactive); in assay [3] it was 15% (inactive); in assay [7], 4.08% (inactive); in assay [8], 12% (inactive). Further, the inhibition of aggregation in assay [2] was 10.9% (inactive). In addition, the figures for the nuclei count in assay [2] and in assay [3] were 108% and 96.1%, respectively. Also, the fluorescence slope in assay [4] was -0.513 (inactive). The NADPH fluorescence slope in assay [5] was -2.3e-05 (inactive). Besides, the slope in assay [6] is 0.00751 (inactive).
For the compound `C=CCSC1=C(C#N)C(c2ccccc2C)CC(=O)N1` (centres undefined), the cell count in assay [1] was 556. The inhibition in assay [1] was 2.1% (inactive); in assay [3], -48.8% (inactive); in assay [7], -5.91% (inactive); in assay [8] it was -13.9% (inactive). Also, the inhibition of aggregation in assay [2] was -12.2% (inactive). In addition, the nuclei count in assay [2] came out at 94%; in assay [3] it was 174%. For the same compound, in assay [4], the fluorescence slope is -0.601 (inactive). Moreover, in assay [5], the NADPH fluorescence slope is -1.1e-05 (inactive). Besides, the slope in assay [6] is 0.00492 (inactive).
Regarding `Cc1nnc(SCc2cc(=O)[nH]c(N3CCCCC3)n2)s1`, in assay [1], the cell count is 639. The inhibition in assay [1] is 5% (inactive); in assay [3], 14.7% (inactive); in assay [7], 13.1% (inactive); in assay [8], 19.7% (inactive). Moreover, the inhibition of aggregation in assay [2] was 0.6% (inactive). The nuclei count in assay [2] is 96.3%; in assay [3], 107%. The fluorescence slope in assay [4] is -0.592 (inactive). In assay [5], the NADPH fluorescence slope was -3.2e-05 (inactive). Also, the slope in assay [6] is 0.00759 (inactive).
Consider `COCCn1nnnc1CN1CCC(Cc2ccccc2)CC1`, for which the cell count in assay [1] is 513. Also, the inhibition in assay [1] was -16.4% (inactive); in assay [3] it was -71.7% (inactive); in assay [7] it was 12.6% (inactive); in assay [8] it was 13.6% (inactive). In assay [2], the inhibition of aggregation is -12.1% (inactive). Further, the nuclei count was 113% in assay [2] and 96.1% in assay [3]. Moreover, the fluorescence slope in assay [4] is -0.484 (inactive). Also, in assay [5], the NADPH fluorescence slope was -6.1e-05 (inactive). Also, the slope in assay [6] is 0.00482 (inactive).
`CCc1nnc(NC(=O)c2ccc(COc3ccccc3)o2)s1`: the cell count in assay [1] came out at 736. The inhibition in assay [1] was -49% (inactive); in assay [3], -18.9% (inactive); in assay [7], -7.49% (inactive); in assay [8], 3.46% (inactive). Also, the inhibition of aggregation in assay [2] is -1.8% (inactive). Further, the nuclei count in assay [2] came out at 101%; in assay [3] it was 102%. In addition, in assay [4], the fluorescence slope is -0.519 (inactive). Also, the NADPH fluorescence slope in assay [5] was -2.5e-05 (inactive). For the same compound, in assay [6], the slope is 0.00512 (inactive).
Take `O=C(CCN1C(=O)C2C3C=CC(C3)C2C1=O)NCCc1ccccc1Cl` (centres undefined): in assay [1], the cell count stood at 408. In addition, the inhibition in assay [1] is 10.7% (inactive); in assay [3] it was -111% (inactive); in assay [7], -11.5% (inactive); in assay [8], -13.2% (inactive). The inhibition of aggregation in assay [2] was -1.6% (inactive). Moreover, the nuclei count amounted to 103% in assay [2] and 99.4% in assay [3]. Also, the fluorescence slope in assay [4] was -0.498 (inactive). For the same compound, the NADPH fluorescence slope in assay [5] is -2.1e-05 (inactive). The slope in assay [6] was 0.00634 (inactive).
Take `COc1ccc(CN(C(=O)CSc2nnc(-c3ccccc3F)o2)c2ccc(F)cc2)cc1`: the cell count in assay [1] came out at 560. The inhibition in assay [1] is -14.3% (inactive); in assay [3], -118% (inactive); in assay [7], 8.03% (inactive); in assay [8], 9.3% (inactive). The inhibition of aggregation in assay [2] is 15% (inactive). Moreover, the figures for the nuclei count in assay [2] and in assay [3] were 85.2% and 123%, respectively. Moreover, the fluorescence slope in assay [4] is -0.421 (inactive). The NADPH fluorescence slope in assay [5] is -3.9e-05 (inactive). For the same compound, the slope in assay [6] was 0.0074 (inactive).

The inhibition is the change of the read-out against control, counted positive when it falls.
